According to PubChem BioAssay:
Calls of active or inactive are those of the source.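 How the source made its calls, unless noted: active means viability at or below 30% in both replicate assays; inconclusive means viability at or below 30% in just one of the two assays; inactive means the rest.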

Key:
[1] = reducers of endogenous Her2 protein level, primary screen, SKBR3 breast tumor cells, AlphaScreen, ATP viability (AID 461;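 active means Her2 level under about 52% in both replicate screens, with viability over 70% of control, limit read from the data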;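 on Her2 level: lower value means less Her2 protein in the cells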;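 on viability: percent of carrier control wells set as 100% viability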); conditions: 18-24 h, measured here: SKBR3 viability, ATP luminescence, at 10 µM
[2] = molecular target: Receptor tyrosine-protein kinase erbB-2 (Homo sapiens) (UniProt P04626); assay: as above; conditions: 18-24 h, at 10 µM, stronger effect = lower value
[3] = SK-BR-3 cell growth inhibitors, pilot screen, 24 h, human (AID 572;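 active means viability at or below 10% of carrier control in both of two separate runs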;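 further: compound exposure lasted between 18 and 24 h rather than exactly 24 h; 100% = carrier-treated control wells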); conditions: SK-BR-3 viability, CellTiter-Glo luminescence, at 10 µM, stronger effect = lower value
[4] = HUVEC growth inhibition – cell-based, human, primary screen (AID 575); conditions: HUVEC proliferation, CellTiter-Glo luminescence, 72 h; at 10 µM; stronger effect = lower value;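 further: 100% = median of untreated cell wells with 0.1% DMSO on each plate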
[5] = growth inhibitors of H69AR lung tumor, primary screen, human, duplicate replicates (AID 580;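 active means viability at or under a set limit in both replicates, limit being median viability minus 3 SD, cut at about 48% in these data, passing the limit was not always enough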;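 further: 100% = mean luminescence of untreated wells and 0% = no signal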); conditions: H69AR lung tumor cells viability, ATP luminescence, 72 h; at 10 µM; stronger effect = lower value
[6] = reversal of MRP1-mediated doxorubicin resistance, pilot screen, H69AR cells, doxorubicin co-treatment (AID 601;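 active means viability loss from added drug above about 55%, and viability with drug at most 40%, in both replicates, limit read from the data, passing the limit was not always enough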); conditions: CellTiter-Glo, 72 h, at 10 µM; for differential viability (reversal): stronger effect = higher value
[7] = 384-well plate pilot, post-Golgi transport modulator project, inhibition of yeast transport mutant growth (AID 636; in the data active means inhibition above about 31%); conditions: absorbance 615 nm, about 18 h, stronger effect = higher value
[8] = growth suppression of yeast trafficking mutant, preliminary HTS, modulators of trafficking downstream of Golgi apparatus project, 1536-format plate, OD 615 nm (AID 637; in the data active means inhibition above about 30%); conditions: yeast transport mutant growth, absorbance 615 nm, 18 h; stronger effect = higher value
[9] = H69AR cells + 2 uM doxorubicin, measured here: viability with 2 uM doxorubicin, stronger effect = lower value
[10] = H69AR cells, compound alone cytotoxicity

Receptor tyrosine-protein kinase erbB-2 (Homo sapiens), sequence (P04626 whole entry, looked up): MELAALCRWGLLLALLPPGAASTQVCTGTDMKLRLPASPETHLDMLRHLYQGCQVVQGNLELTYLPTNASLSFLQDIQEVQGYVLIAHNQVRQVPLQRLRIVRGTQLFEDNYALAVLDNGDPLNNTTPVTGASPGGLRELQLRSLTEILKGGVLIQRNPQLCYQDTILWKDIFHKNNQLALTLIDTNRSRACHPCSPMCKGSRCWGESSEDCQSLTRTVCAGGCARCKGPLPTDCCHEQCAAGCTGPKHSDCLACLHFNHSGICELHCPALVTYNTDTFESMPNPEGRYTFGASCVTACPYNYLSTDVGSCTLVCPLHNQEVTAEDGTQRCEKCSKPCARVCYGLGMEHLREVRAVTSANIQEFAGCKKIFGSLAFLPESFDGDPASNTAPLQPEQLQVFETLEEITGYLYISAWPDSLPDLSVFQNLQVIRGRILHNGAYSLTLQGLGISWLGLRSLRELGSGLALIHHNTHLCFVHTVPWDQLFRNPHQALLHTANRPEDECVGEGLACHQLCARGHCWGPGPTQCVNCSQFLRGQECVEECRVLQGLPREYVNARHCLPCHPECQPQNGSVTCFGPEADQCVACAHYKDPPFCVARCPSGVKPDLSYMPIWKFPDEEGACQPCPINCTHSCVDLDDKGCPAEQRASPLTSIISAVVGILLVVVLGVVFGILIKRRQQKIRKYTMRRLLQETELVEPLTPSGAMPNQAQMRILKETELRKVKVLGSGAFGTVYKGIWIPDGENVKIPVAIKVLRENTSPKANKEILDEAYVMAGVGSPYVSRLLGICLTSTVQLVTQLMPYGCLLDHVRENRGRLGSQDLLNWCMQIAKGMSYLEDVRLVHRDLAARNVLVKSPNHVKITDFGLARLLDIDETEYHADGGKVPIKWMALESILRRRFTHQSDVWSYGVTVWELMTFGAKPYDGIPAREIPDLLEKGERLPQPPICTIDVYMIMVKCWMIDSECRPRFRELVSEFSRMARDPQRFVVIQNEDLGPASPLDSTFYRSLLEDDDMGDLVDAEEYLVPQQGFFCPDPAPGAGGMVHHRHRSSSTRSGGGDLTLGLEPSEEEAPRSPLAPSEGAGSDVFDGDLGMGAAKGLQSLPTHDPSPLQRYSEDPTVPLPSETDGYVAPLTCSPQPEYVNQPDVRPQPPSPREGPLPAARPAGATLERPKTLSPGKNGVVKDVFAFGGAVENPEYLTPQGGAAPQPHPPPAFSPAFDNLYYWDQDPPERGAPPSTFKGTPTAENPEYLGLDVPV

| Compound | viability [1] [%] | Her2 level [2] | viability [3] | viability [4] | viability [5] | differential viability (reversal) ([6]; H69AR cells + 2 uM doxorubicin) | viability [6, 9] [%] | viability [6, 10] [%] | inhibition [7] | inhibition [8] |
| --- | --- | --- | --- | --- | --- | --- | --- | --- | --- | --- |
| CCCN1C(=O)c2cc(C(=O)O)ccc2C1O (stereo not given) | 113 | 100% (inactive) | 113% (inactive) | 90.1% (inactive) | 103% (inactive) | 18.7% (inactive) | 84.1 | 103 | -1.07% (inactive) | 1.48% (inactive) |
| O=c1oc2ccccc2c(N2CCCCC2)c1CN1CCCCC1 | 86 | 99% (inactive) | 86% (inactive) | 86.2% (inactive) | 82.5% (inactive) | -0.775% (inactive) | 83.3 | 82.5 | -1.05% (inactive) | -4.03% (inactive) |
| C#CC1(O)CC(C)N(C)C(C)C1 (stereo not given) | 105 | 85% (inactive) | 105% (inactive) | 85.3% (inactive) | 91.9% (inactive) | 13.6% (inactive) | 78.3 | 91.9 | -4.55% (inactive) | -4.6% (inactive) |
| NS(=O)(=O)c1ccc(NC(=O)N[C@@H](Cc2ccccc2)C(=O)O)cc1 | 82.5 | 95.5% (inactive) | 82.5% (inactive) | 95.6% (inactive) | 97.6% (inactive) | 5% (inactive) | 92.6 | 97.6 | -3.73% (inactive) | 4.52% (inactive) |
| CCN(CC(=O)NCc1cccs1)C(=O)c1cc(S(=O)(=O)N2CCOCC2)ccc1C | 89.5 | 118% (inactive) | 89.5% (inactive) | 98.8% (inactive) | 87.7% (inactive) | -0.58% (inactive) | 88.3 | 87.7 | -4.03% (inactive) | -10% (inactive) |
| S=C(NCC1CCCO1)n1nnc2ccccc21 (stereo not given) | 121 | 49% (active) | 121% (inactive) | 66.2% (inactive) | 74.8% (inactive) | 0.715% (inactive) | 74.1 | 74.8 | -1.07% (inactive) | -0.95% (inactive) |
| COC(=O)c1ccc(Oc2nc(NC(C)C)nc(N(C)C)n2)cc1 | 102 | 91.5% (inactive) | 102% (inactive) | 97.2% (inactive) | 89.5% (inactive) | -7.6% (inactive) | 97.1 | 89.5 | -5.14% (inactive) | -2.46% (inactive) |
| Cc1ccc(NC(=O)CSc2nnc(CCCCCNC(=O)OC(C)(C)C)o2)c(C)c1 | 112 | 87% (inactive) | 112% (inactive) | 88.6% (inactive) | 93.2% (inactive) | 1.79% (inactive) | 91.4 | 93.2 | 1.71% (inactive) | 1.29% (inactive) |
| CCCCc1nc2n[nH]c(N)c2c2c1CCCC2 | 138 | 96% (inactive) | 138% (inactive) | 59.9% (inactive) | 92.3% (inactive) | 6.68% (inactive) | 85.6 | 92.3 | -5.47% (inactive) | -0.82% (inactive) |
| Fc1ccc(-c2cnc[nH]2)cc1 | 98.5 | 99.5% (inactive) | 98.5% (inactive) | 80.8% (inactive) | 96.7% (inactive) | 6.2% (inactive) | 90.4 | 96.7 | 1.32% (inactive) | -8.55% (inactive) |
| COc1ccc2[nH]c(=O)c(CN(Cc3cccs3)Cc3nnnn3C(C)(C)C)cc2c1 | 77.5 | 90% (inactive) | 77.5% (inactive) | 58.7% (inactive) | 73.5% (inactive) | 7.29% (inactive) | 66.2 | 73.5 | -6.13% (inactive) | -0.95% (inactive) |
| CCOC(=O)CSc1nc2cc(C(=O)N3CCC(C(N)=O)CC3)ccc2c(=O)n1-c1ccccc1 | 98 | 95% (inactive) | 98% (inactive) | 76.5% (inactive) | 100% (inactive) | 7.63% (inactive) | 92.4 | 100 | -3.95% (inactive) | -4.17% (inactive) |
| O=C1c2ccccc2C(=O)N1OCc1ccccc1 | 95.5 | 91.5% (inactive) | 95.5% (inactive) | 101% (inactive) | 92.2% (inactive) | -0.76% (inactive) | 92.9 | 92.2 | -6.18% (inactive) | 3.93% (inactive) |
| O=C1CSC(c2cn(-c3ccccc3)nc2-c2cccs2)N1CC1CCCO1 (stereo not given) | 102 | 90% (inactive) | 102% (inactive) | 71.9% (inactive) | 95.7% (inactive) | -0.73% (inactive) | 96.4 | 95.7 | -2.11% (inactive) | 2.58% (inactive) |
| CCCCn1c(CN2CCN(CCO)CC2)nc2ccccc21 | 84 | 92% (inactive) | 84% (inactive) | 91.8% (inactive) | 96% (inactive) | 5.24% (inactive) | 90.7 | 96 | -0.39% (inactive) | -6.55% (inactive) |
| CCOc1cc2[nH]c(=S)n(CC3CCCO3)c(=O)c2cc1OCC (stereo not given) | 105 | 103% (inactive) | 105% (inactive) | 88.3% (inactive) | 87.8% (inactive) | 7.12% (inactive) | 80.7 | 87.8 | -4.46% (inactive) | -3.77% (inactive) |

| Compound | viability [1] [%] | Her2 level [2] | viability [3] | viability [4] | viability [5] | differential viability (reversal) ([6]; H69AR cells + 2 uM doxorubicin) | viability [6, 9] [%] | viability [6, 10] [%] | inhibition [7] | inhibition [8] |
| --- | --- | --- | --- | --- | --- | --- | --- | --- | --- | --- |
| Cc1cc(S(=O)(=O)n2cnc3ccccc32)c(C)cc1Cl | 86.5 | 120% (inactive) | 86.5% (inactive) | 99.1% (inactive) | 102% (inactive) | 9.41% (inactive) | 92.4 | 102 | -3.42% (inactive) | -3.97% (inactive) |
| O=S(=O)(c1ccc(OCC(O)CN2CCc3ccccc3C2)cc1)N1CCOCC1 (stereo not given) | 89 | 83.5% (inactive) | 89% (inactive) | 98.2% (inactive) | 87.6% (inactive) | 2.98% (inactive) | 84.6 | 87.6 | -1.71% (inactive) | -2.73% (inactive) |
| COc1ccc(C(C(C(=O)c2cccs2)N2CCOCC2)N2CCOCC2)cc1OC (stereo not given) | 102 | 112% (inactive) | 102% (inactive) | 84.3% (inactive) | 102% (inactive) | 4.94% (inactive) | 96.6 | 102 | -1.97% (inactive) | 0% (inactive) |
| O=C1c2ccccc2C(Nc2ccc3nc(-c4cccnc4)[nH]c3c2)N1Cc1ccco1 (stereo not given) | 88.5 | 108% (inactive) | 88.5% (inactive) | 87.5% (inactive) | 91.2% (inactive) | 10.1% (inactive) | 81.1 | 91.2 | 2.44% (inactive) | -4.17% (inactive) |
| Clc1ccc(OCCCn2cncn2)cc1Cl | 104 | 99% (inactive) | 104% (inactive) | 92.5% (inactive) | 80.2% (inactive) | -6.33% (inactive) | 86.5 | 80.2 | 2.03% (inactive) | 16.4% (inactive) |
| COc1ccc(N2C(=O)C3CCCN3C2c2ccc(F)cc2)cc1Cl (stereo not given) | 102 | 93.5% (inactive) | 102% (inactive) | 84.2% (inactive) | 87.4% (inactive) | -1.33% (inactive) | 88.7 | 87.4 | 0.39% (inactive) | -6.94% (inactive) |
| O=C1CC(c2ccco2)CC(O)=C1C=NCC1NCCc2ccccc21 (stereo not given) | 78.5 | 98.5% (inactive) | 78.5% (inactive) | 91.5% (inactive) | 90.7% (inactive) | -3.47% (inactive) | 94.1 | 90.7 | -0.92% (inactive) | 7.14% (inactive) |
| COc1cc(C2C(C#N)=C(C)NC3=C2C(=O)CC(C)(C)C3)ccc1O (stereo not given) | 100 | 84% (inactive) | 100% (inactive) | 94.7% (inactive) | 101% (inactive) | 3.54% (inactive) | 97.1 | 101 | -6.13% (inactive) | -7.46% (inactive) |
| Cc1cncn1CCc1nc2c3ccccc3nc(=S)n2[nH]1 | 110 | 88.5% (inactive) | 110% (inactive) | 89.2% (inactive) | 88.8% (inactive) | -4.09% (inactive) | 92.9 | 88.8 | -3.68% (inactive) | -4.13% (inactive) |
| CCOC(=O)c1sc(NC(=O)COC(=O)Cn2cnc3ccccc32)c(C(=O)OCC)c1C | 96 | 78% (inactive) | 96% (inactive) | 68.4% (inactive) | 71.2% (inactive) | -8.35% (inactive) | 79.6 | 71.2 | -0.26% (inactive) | -4.44% (inactive) |
| O=c1[nH]c2ccc(S(=O)(=O)N3CCN(C4CCCCC4)CC3)cc2[nH]c1=O | 90.5 | 104% (inactive) | 90.5% (inactive) | 91.8% (inactive) | 103% (inactive) | 9.67% (inactive) | 93.7 | 103 | 0.92% (inactive) | -12.6% (inactive) |
| CCOc1cc2oc(=O)c3c(c2cc1Cl)CCC3 | 106 | 96% (inactive) | 106% (inactive) | 102% (inactive) | 85.6% (inactive) | 8.13% (inactive) | 77.5 | 85.6 | -3.84% (inactive) | 2.38% (inactive) |
| CN(CC(=O)N1CCN(C2CCCCC2)CC1)S(=O)(=O)c1cccc2nsnc12 | 88 | 83% (inactive) | 88% (inactive) | 107% (inactive) | 97.2% (inactive) | 5.6% (inactive) | 91.5 | 97.2 | -4.53% (inactive) | 6.23% (inactive) |
| CCCCC(=NCCO)C1=C(O)C(C(=O)OC)C(C)(C)CC1=O (stereo not given) | 90.5 | 93% (inactive) | 90.5% (inactive) | 99.7% (inactive) | 89.5% (inactive) | -0.975% (inactive) | 90.5 | 89.5 | -3.68% (inactive) | -3.81% (inactive) |
| CC(C)CCNC(=O)NC(=O)CSc1nnc(-c2ccccc2F)n1N | 94 | 108% (inactive) | 94% (inactive) | 99.9% (inactive) | 98.1% (inactive) | 6.23% (inactive) | 91.9 | 98.1 | 8.03% (inactive) | 14.8% (inactive) |
| CC1Cc2ccccc2N1C(=O)COC(=O)Cn1nnc(-c2ccccc2)n1 (stereo not given) | 110 | 92.5% (inactive) | 110% (inactive) | 88.5% (inactive) | 81% (inactive) | 7.38% (inactive) | 73.6 | 81 | -5.27% (inactive) | 3.65% (inactive) |
